Screening data (PubChem)
Most compounds without a hit are left out; they make up all but 12% or so of the library.
Pf growth 96h – inhibits malaria parasite growth, 96 h; P. falciparum luciferase reporter growth, 96 h; Potency, µM (titrated, usually from 28.7 µM), actives largely listed as inhibitors; 320,000 compounds, 6.9% hits; AID 504834
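Two parasite generations (96 h, 37 C, 5% CO2) of compound exposure in infected erythrocytes (0.05% parasitemia, 2% hematocrit). Luciferase-reporter P. falciparum; decreased luminescence indicates inhibited growth, aimed at apicoplast-acting delayed death.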
SARS PLP yeast – inhibitors of SARS-CoV papain-like protease in yeast; 330,000 compounds, 0.19% hits; Potency, µM (highest dose often 32.9 µM), actives largely listed as activators; S. cerevisiae expressing SARS-CoV PLpro, growth rescue; AID 485353; calls by dose curve; also: nearly all actives have a fitted effect of over 55% in size
Pf growth 48h – inhibits P. falciparum growth in the first generation, 48 h; P. falciparum luciferase growth in erythrocytes, 48 h; 310,000 compounds, 5.9% hits; AID 504832; Potency, µM (highest dose often 28.7 µM), usual class: inhibitors
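In quantitative HTS format, infected erythrocytes bearing luciferase-reporter parasites were treated for a single generation at 37 C. Luminescence after adding detection reagent served as the growth measure.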
Sm TGR inh – blocks Schistosoma mansoni thioredoxin glutathione reductase. Q962Y6. purified TGR, DTNB reduction, TNB absorbance 405 nm. Potency, µM (doses to about 114 µM), usual class: inhibitors. 360,000 compounds, 3% hits. AID 485364; also: nearly all actives have a fitted effect of over 60% in size
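First, TGR (20 nM dispensed) and NADPH were mixed with compound. Second, a 15 min room-temperature incubation followed. Third, further NADPH and then DTNB were added to start the reaction. Finally, TNB absorbance was monitored kinetically.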
A number is an active result; - = inactive; ? = inconclusive; . = no result given; [ ] = another dose, or the depositor's remark. Unless noted, calls follow the shape of the dose curve; as a rule, active = well fitted curve in the direction sought with a large enough effect; inconclusive = small, poorly fitted or top-dose-only effect, or another doubt; inactive = no such curve, though single readings can be large; an effect the other way counts as inactive or inconclusive.

SMILES | Pf growth 96h | SARS PLP yeast | Pf growth 48h | Sm TGR inh
COc1ccc(CCNC(=O)CCCCCn2c(=O)[nH]c3cc(OC)c(OC)cc3c2=O)cc1OC | . | . | . | -
Cc1ccc(NC(=O)c2cccc3c2C(=O)N(C2CCCCC2)C3)c(Cl)c1 | 4.7µM | - | ? | -
Cc1cccc(N(C(=O)Cn2nnc(-c3ccc(F)cc3)n2)C(C(=O)NC(C)(C)C)c2ccncc2)c1 (stereo not drawn) | - | - | ? | .
COc1cc(C(CCN2CCCCC2)c2c(OC)cc(OC)c3c(C)cc(=O)oc23)cc(OC)c1OC (stereo not drawn) | 9.28µM | - | 8.28µM | -
COc1ccc(Br)cc1CNC(=O)Cn1ncn2nc(-c3cccs3)cc2c1=O | . | . | . | -
Cc1[nH]c2ccc3ccccc3c2c(=O)c1C/C=C/Cl | 15µM | - | - | -
CC(C)OC(=O)C1C(=O)CC(C)(O)C(C(=O)OC(C)C)C1c1cccc(O)c1 (stereo not drawn) | 4.1µM | - | - | -
CC1(C)C2CCC1(C)C(NC(=O)CCN1CCCCC1)C2 (stereo not drawn) | 0.093µM | - | - | -
Cc1ccc(C(=O)Nc2nnc(S(=O)(=O)N(C)Cc3ccc(F)cc3)s2)cc1 | . | . | . | -
CSc1ccc(CCNC(=O)c2cccc3c2C(=O)N(C2CCCCC2)C3)cc1 | 10µM | - | ? | -
Cc1cccc(C(=O)OCc2cc(=O)n3ccsc3n2)c1 | . | . | . | -
Cc1ccc([N+](=O)[O-])cc1NC(=O)CCSc1ccc(Cl)cc1 | 9.28µM | - | - | -
COCCN1C2=C(C(=O)CC(C)(C)C2)C(c2ccc(OC)c(OC)c2)C2=C1CC(C)(C)CC2=O | ? | - | - | -
CN(C)CCCNC(=O)C(=O)NCC(c1ccc2c(c1)OCO2)N1CCOCC1 (stereo not drawn) | . | . | . | -
O=C(NCc1ccc(Cl)cc1)C1CCN(C(=O)c2ccc(Cl)cc2)CC1 | ? | - | ? | -
Cn1c(=O)c2c(nc(Cl)n2CC(=O)NC2(C#N)CCCCC2)n(C)c1=O | - | - | - | -
O=C(Nc1ccccc1-c1nnn(CC(=O)N2CCCc3ccccc32)n1)c1ccc(Cl)cc1 | 12µM | - | ? | -
O=C(Nc1ccc(Cl)c([N+](=O)[O-])c1)C(Sc1ccccc1)c1ccccc1 (stereo not drawn) | ? | - | 13µM | -
CCC(C)Sc1ccc([C@@H]2[C@H]3C(=O)N(CC)C(=O)[C@H]3[C@]3(C(=O)OC)CCCCN23)cc1 (stereo partly drawn) | 3.3µM | - | 2.6µM | -
O=c1c2c3nc4ccccc4nc3n(/N=C/c3ccco3)c2ncn1CCC1=CCCCC1 | - | - | - | 13µM
O=C(Nc1c(C(=O)N2CCOCC2)cnn1-c1ccccc1)c1ccc(F)cc1 | - | - | - | -
COc1ccc2c(c1)-c1nc(/N=C/c3c(O)ccc4ccccc34)sc1CC2 | 4.7µM | - | - | ?
COc1ccc(C(=O)/C=C/C(=O)N(Cc2ccccc2OC)C(C(=O)NC2CCCCC2)c2ccncc2)c(O)c1 (stereo not drawn) | - | - | 12µM | -
Cc1cccc(NS(=O)(=O)c2cc3c4c(c2)CC(=O)N4CCC3)c1C | - | - | ? | -
CC1CCCCN1C(=O)C(=O)c1cn(CC(=O)N2CCCCCC2)c2ccccc12 (stereo not drawn) | 13µM | - | ? | -
SMILES | Pf growth 96h | SARS PLP yeast | Pf growth 48h | Sm TGR inh
O=C(NC1(C(=O)NC2CCCCC2)CCCCC1)c1ccc2c(c1)OCO2 | - | - | - | -
CC1CCN(S(=O)(=O)c2cn(CC(=O)Nc3ccc(C#N)cc3)cn2)CC1 | ? | - | - | -
COC(=O)[C@]1(CC(C)C)N[C@H](c2ccc(-c3ccc4c(c3)OCO4)cc2)[C@@H]2C(=O)N(C)C(=O)[C@@H]21 | 13µM | - | ? | -
CCOC(=O)c1c(NC(=O)C(NCCN(C)C)c2ccccc2)sc2c1CCCC2 (stereo not drawn) | ? | - | 9.28µM | -
CC(=O)/C=C/c1ccc2ccccc2n1 | ? | - | ? | 89.1µM
CCOc1ccc(C(=O)Nc2ccc(-c3nc4ccccc4s3)c(C)c2)cc1OCC | . | . | . | -
CCC(C(=O)Nc1ccncc1)c1ccccc1 (stereo not drawn) | - | - | 4.7µM | -
CC12CCC(=O)N1C(C(=O)Nc1cc(C(F)(F)F)ccc1N1CCOCC1)CS2 (stereo not drawn) | ? | - | ? | -
Cc1cc2nn(-c3ccc(F)cc3)nc2cc1NC(=O)c1cc(Cl)ccc1Cl | . | . | . | -
CC(=O)N1CCOc2ccc(S(=O)(=O)N3CCCC(C)C3)cc21 (stereo not drawn) | 12µM | - | - | -
Cc1noc(C)c1CN(C(=S)NC1CC2CCC1C2)c1ccccc1 (stereo not drawn) | - | - | 12µM | -
O=C(CCN1CCCCCC1)c1ccccc1 | ? | - | - | -
COc1ccc2c(c1)nc1n2CN(CC2CCCO2)CN1Cc1ccccc1 (stereo not drawn) | 11.7µM | - | 9.28µM | -
CNC(=S)Nc1ccc(OC)c(OC)c1 | - | - | - | -
Cc1ccc(NCc2nnc(SCC(=O)N3CCc4ccccc43)n2C)cc1 | 4.7µM | - | - | -
COc1ccc(C2Nc3ccccc3C(=O)N2Cc2ccccc2)cc1COc1ccc(Cl)cc1Cl (stereo not drawn) | - | - | 1.7µM | -
C#CCCc1cocc1/C=[N+](\[O-])c1ccc(C(=O)OCC)cc1 | ? | - | ? | ?
Cc1ccc(CNC(=O)c2sc3nc4n(c(=O)c3c2C)CCCCC4)cc1 | . | . | . | -
COc1ccc(C(c2c(O)ccc3ccccc23)N2CCOCC2)c(OC)c1 (stereo not drawn) | ? | - | - | 3.55µM
Cc1ccc(Cn2c(=N)c(C(=O)NCCN3CCOCC3)cc3c(=O)n4ccccc4nc32)cc1 | ? | - | ? | -
CCOC(=O)c1c(C(=O)OCC)c(C)n(CCc2ccc(OC)c(OC)c2)c1C | 9.28µM | - | ? | -
Cc1ccc(Cn2ncc3c(N4CCN(CCc5ccccc5)CC4)ncnc32)cc1 | ? | - | 6.6µM | -
O=C(N/N=C/c1cccnc1)c1cc(-c2ccccc2Cl)nc2ccccc12 | ? | - | - | -
CCc1nc2ccccc2c(C(=O)Nc2ccc(F)cc2)c1C | ? | - | - | -
O=c1c2c([nH]c3ccc(Br)cc13)CCCC2 | - | - | 0.329µM | -
SMILES | Pf growth 96h | SARS PLP yeast | Pf growth 48h | Sm TGR inh
COc1ccc(CCNc2nc(C)nc3c2nnn3Cc2ccccc2)cc1 | - | - | - | -
COc1ccc(Cl)cc1CNCCSc1nnnn1-c1ccccc1 | . | . | . | -
CC(OC(=O)C1CC(=O)N(Cc2ccco2)C1)C(=O)Nc1ccccc1[N+](=O)[O-] (stereo not drawn) | - | - | - | -
CCOc1ccccc1CNCc1c(C(=O)O)n(Cc2ccc(F)cc2)c2cc(C)ccc12 | . | . | . | -
O=C(CC1C(=O)NCCN1CCCc1ccccc1)NCCc1ccccc1Cl (stereo not drawn) | ? | - | 13µM | ?
CC(=O)c1ccc(N2CCN(C(=O)Nc3cn(CC(C)C)c(=O)c4ccccc34)CC2)cc1 | . | . | . | -
COC(=O)c1ccccc1S(=O)(=O)NCc1nc2nc(C)cc(C)n2n1 | 13µM | - | - | -
Cc1nn(-c2ccccc2)c2nc(N)c(C#N)c(-c3ccc(C(C)(C)C)cc3)c12 | 4.7µM | - | ? | -
Cc1cccc(Cn2nc(C)n3c(cc4cc(C)ccc43)c2=O)c1 | . | . | . | -
